Compounds without any hit were thinned out: in the full panel of roughly 83,000, 20% have a hit.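 Treatment: one concentration, 48 hours, 96-well format. Scoring: percent growth, with anything below 10 considered active.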 The source made the active and inactive calls.
Experiments:
Experiment in all cases: NCI-60 one-dose screen, 48 h (100 = growth as untreated, 0 = no growth, -100 = all killed)
Settings in all cases: 10 µM unless noted
DU-145 prostate = tested on: DU-145 prostate
K-562 leukemia = tested on: K-562 leukemia
MALME-3M melanoma = tested on: MALME-3M melanoma
MDA-MB-231 breast = tested on: MDA-MB-231 breast
RXF 393 renal = tested on: RXF 393 renal
SF-268 CNS = tested on: SF-268 CNS
SF-295 CNS = tested on: SF-295 CNS
SF-539 CNS = tested on: SF-539 CNS
UACC-257 melanoma = tested on: UACC-257 melanoma
M14 melanoma = tested on: M14 melanoma
HCT-15 colon = tested on: HCT-15 colon
HT29 colon = tested on: HT29 colon
SNB-75 CNS = tested on: SNB-75 CNS
SNB-19 CNS = tested on: SNB-19 CNS
U251 CNS = tested on: U251 CNS
PC-3 prostate = tested on: PC-3 prostate
SK-MEL-5 melanoma = tested on: SK-MEL-5 melanoma
UACC-62 melanoma = tested on: UACC-62 melanoma
LOX IMVI melanoma = tested on: LOX IMVI melanoma
SK-MEL-28 melanoma = tested on: SK-MEL-28 melanoma

Measured: growth

C=CCOC(=O)C1=C(C)N(CC)C(=O)NC1c1c(Cl)n(C)c2ccccc12 (stereo not given)
inactive: DU-145 prostate 106% | K-562 leukemia 99.1% | MALME-3M melanoma 99.3% | MDA-MB-231 breast 96.7% | RXF 393 renal 108% | SF-268 CNS 92.9% | SF-295 CNS 88.6% | SF-539 CNS 98.4% | UACC-257 melanoma 98.4% | M14 melanoma 88.6% | HCT-15 colon 82.5% | HT29 colon 89.8% | SNB-75 CNS 92.3% | SNB-19 CNS 99.9% | U251 CNS 97.9% | PC-3 prostate 87.7% | SK-MEL-5 melanoma 100% | UACC-62 melanoma 82.6% | LOX IMVI melanoma 88.6% | SK-MEL-28 melanoma 104%

C=C1C(=O)O[C@H]2[C@H]1CC/C(COC(=O)/C=C\C(=O)NCc1ccc(Cn3c(=O)sn(CCCl)c3=O)cc1)=C\CC[C@@]1(C)O[C@@H]21
inactive: DU-145 prostate 57.6% | K-562 leukemia 28.9% | MALME-3M melanoma 43.6% | MDA-MB-231 breast 90% | RXF 393 renal 56.3% | SF-268 CNS 89% | SF-295 CNS 103% | SF-539 CNS 96.5% | UACC-257 melanoma 81.8% | M14 melanoma 51.6% | HCT-15 colon 44.8% | HT29 colon 86.6% | SNB-75 CNS 99.5% | SNB-19 CNS 111% | U251 CNS 88.9% | PC-3 prostate 94.6% | SK-MEL-5 melanoma 101% | UACC-62 melanoma 85.7% | LOX IMVI melanoma 67.2% | SK-MEL-28 melanoma 87%

COc1ccc2cc(-c3ccnc4c(N=Nc5ccc(Cl)cc5)c(N)nn34)ccc2c1
inactive: DU-145 prostate 105% | K-562 leukemia 86.5% | MALME-3M melanoma 97.8% | MDA-MB-231 breast 101% | RXF 393 renal 115% | SF-268 CNS 101% | SF-295 CNS 102% | SF-539 CNS 103% | UACC-257 melanoma 84.2% | M14 melanoma 92.8% | HCT-15 colon 112% | HT29 colon 103% | SNB-75 CNS 79.4% | SNB-19 CNS 92.4% | U251 CNS 93.4% | PC-3 prostate 89% | SK-MEL-5 melanoma 97.5% | UACC-62 melanoma 91.8% | LOX IMVI melanoma 102% | SK-MEL-28 melanoma 99.2%

CC(=O)/C(=C/c1ccc([N+](=O)[O-])cc1)C(=O)c1ccccc1
inactive: DU-145 prostate 92.6% | K-562 leukemia 31.3% | MALME-3M melanoma 89.1% | MDA-MB-231 breast 91.4% | RXF 393 renal 74.2% | SF-268 CNS 76.1% | SF-295 CNS 93.3% | SF-539 CNS 102% | UACC-257 melanoma 76.3% | M14 melanoma 79.8% | HCT-15 colon 60.6% | HT29 colon 41.1% | SNB-75 CNS 88.5% | SNB-19 CNS 92.5% | U251 CNS 71.3% | PC-3 prostate 63.4% | SK-MEL-5 melanoma 87.5% | UACC-62 melanoma 77.2% | SK-MEL-28 melanoma 91.6%
active: LOX IMVI melanoma -28.5%

CC1(C)CC[C@]23CC[C@]4(C)[C@H](CC[C@@H]5[C@@]6(C)C/C(=C/c7ccncc7)C(=O)C(C)(C)[C@@H]6CC[C@]54C)[C@H]2[C@H]1OC3
inactive: DU-145 prostate 82.1% | K-562 leukemia 69.9% | MALME-3M melanoma 87.9% | MDA-MB-231 breast 65.5% | RXF 393 renal 88.4% | SF-268 CNS 78.1% | SF-295 CNS 90.9% | SF-539 CNS 58.7% | UACC-257 melanoma 85.5% | M14 melanoma 96.6% | HCT-15 colon 73.4% | HT29 colon 43.9% | SNB-75 CNS 61.4% | SNB-19 CNS 83.4% | U251 CNS 70% | PC-3 prostate 51% | SK-MEL-5 melanoma 78.8% | UACC-62 melanoma 90.5% | LOX IMVI melanoma 73.1% | SK-MEL-28 melanoma 76%

O=C(Cc1ccc(/C=C/C(=O)c2ncc[nH]2)cc1)Nc1cc(C(F)(F)F)cc(C(F)(F)F)c1
inactive: DU-145 prostate 86.2% | K-562 leukemia 18.9% | MALME-3M melanoma 92.1% | MDA-MB-231 breast 92.6% | RXF 393 renal 67.8% | SF-268 CNS 88.2% | SF-295 CNS 93.7% | SF-539 CNS 73.7% | UACC-257 melanoma 100% | M14 melanoma 89.6% | HCT-15 colon 62.4% | HT29 colon 26.3% | SNB-75 CNS 79% | SNB-19 CNS 77.3% | U251 CNS 38.5% | PC-3 prostate 85.3% | SK-MEL-5 melanoma 93.1% | UACC-62 melanoma 80.9% | LOX IMVI melanoma 34.5% | SK-MEL-28 melanoma 104%

COc1ccc(CCN(CC(=O)N(CC(N)=O)C2CCC[C@@H]2OCc2ccccc2)C(=O)CN(C(=O)CN(CCc2ccc(Cl)cc2)C(=O)CN(C(=O)CN(C)Cc2ccccc2F)[C@H](C)C2CCCCC2)[C@H](C)C2CCCCC2)cc1OC (stereo not given in full)
inactive: DU-145 prostate 43.7% | K-562 leukemia 10.4% | MALME-3M melanoma 51.7% | MDA-MB-231 breast 29.7% | SF-268 CNS 26.5% | SF-539 CNS 33.7% | M14 melanoma 19.3% | HCT-15 colon 33.7% | SNB-75 CNS 53.5% | SNB-19 CNS 33.9% | U251 CNS 21.5% | PC-3 prostate 15% | UACC-62 melanoma 33.8% | SK-MEL-28 melanoma 32.5%
active: RXF 393 renal -10% | SF-295 CNS -0.412% | UACC-257 melanoma -5.66% | HT29 colon 0.386% | SK-MEL-5 melanoma -41.8% | LOX IMVI melanoma -33%

CC1(C)C(N)=Nc2cc(OCCCN3Cc4ccccc4C3)c(OCC3CC3)cc21
active: MALME-3M melanoma -14% | UACC-257 melanoma 1.23% | M14 melanoma -45.1%
inactive: DU-145 prostate 93.8% | K-562 leukemia 38.8% | MDA-MB-231 breast 49.1% | RXF 393 renal 69.3% | SF-268 CNS 80.2% | SF-295 CNS 78.3% | SF-539 CNS 70.3% | HCT-15 colon 40% | HT29 colon 31.6% | SNB-75 CNS 77.3% | SNB-19 CNS 85.2% | U251 CNS 56.4% | PC-3 prostate 49.6% | SK-MEL-5 melanoma 53.1% | UACC-62 melanoma 78% | LOX IMVI melanoma 33.7% | SK-MEL-28 melanoma 56.2%

NC(N)=NS(=O)(=O)c1ccc(NC2=C(I)C(=O)c3ncccc3C2=O)cc1
inactive: DU-145 prostate 105% | K-562 leukemia 94.2% | MALME-3M melanoma 103% | MDA-MB-231 breast 92.7% | RXF 393 renal 108% | SF-268 CNS 90.5% | SF-295 CNS 103% | SF-539 CNS 97.4% | UACC-257 melanoma 97.1% | M14 melanoma 111% | HCT-15 colon 103% | HT29 colon 106% | SNB-75 CNS 67.9% | SNB-19 CNS 98.7% | U251 CNS 110% | PC-3 prostate 92.1% | SK-MEL-5 melanoma 97.9% | UACC-62 melanoma 94.2% | LOX IMVI melanoma 95% | SK-MEL-28 melanoma 135%

CCOC(=O)C#Cc1c(C(=O)OCC)nnn1Cc1ccc(C(F)(F)F)cc1
active: K-562 leukemia 3.87% | RXF 393 renal -7.11% | HCT-15 colon -16.9% | HT29 colon 5.09% | LOX IMVI melanoma -68.3%
inactive: DU-145 prostate 60.5% | MALME-3M melanoma 74.4% | MDA-MB-231 breast 88.1% | SF-268 CNS 86.6% | SF-295 CNS 94.8% | SF-539 CNS 43.3% | UACC-257 melanoma 74.2% | M14 melanoma 30.5% | SNB-75 CNS 62.3% | SNB-19 CNS 85.5% | U251 CNS 93.7% | PC-3 prostate 64.5% | SK-MEL-5 melanoma 95.2% | UACC-62 melanoma 80% | SK-MEL-28 melanoma 89.7%

C=CC(=O)Nc1ccc(Nc2nccc(-c3ccc(N4CCCC4)c(C#N)c3)n2)cc1
active: MALME-3M melanoma -41.8% | RXF 393 renal -54.5% | SF-295 CNS -36.9% | M14 melanoma 3.42% | HCT-15 colon -36.7% | HT29 colon 2.55% | U251 CNS 5.57% | SK-MEL-28 melanoma -46.1%
inactive: DU-145 prostate 36.8% | K-562 leukemia 16.6% | MDA-MB-231 breast 60.9% | SF-268 CNS 43.9% | SF-539 CNS 51.1% | UACC-257 melanoma 39.4% | SNB-75 CNS 15.4% | SNB-19 CNS 41.5% | PC-3 prostate 23.6% | SK-MEL-5 melanoma 15.4% | UACC-62 melanoma 52.9% | LOX IMVI melanoma 69.4%

CC1C=CC(OC(=O)C(C)(O)CCC(O)(C(=O)OC2CC(O)C(C(C)C)CC2(C)O)C(C)C)(C(C)C)CC1 (stereo not given)
active: DU-145 prostate -89% [4.63 µM] | K-562 leukemia -61.1% [4.63 µM] | MALME-3M melanoma -71.5% [4.63 µM] | MDA-MB-231 breast -59.7% [4.63 µM] | RXF 393 renal -87.3% [4.63 µM] | SF-268 CNS -43.9% [4.63 µM] | SF-295 CNS -86.9% [4.63 µM] | SF-539 CNS -95.5% [4.63 µM] | UACC-257 melanoma -88% [4.63 µM] | M14 melanoma -74.8% [4.63 µM] | HCT-15 colon -68.5% [4.63 µM] | HT29 colon -39.6% [4.63 µM] | SNB-75 CNS -45.9% [4.63 µM] | SNB-19 CNS -75% [4.63 µM] | U251 CNS -94.2% [4.63 µM] | PC-3 prostate -84.9% [4.63 µM] | SK-MEL-5 melanoma -99.8% [4.63 µM] | UACC-62 melanoma -88.9% [4.63 µM] | LOX IMVI melanoma -88.4% [4.63 µM] | SK-MEL-28 melanoma -96.9% [4.63 µM]

CNC1=CC(=O)c2c(C(=O)OC)c(C)[n+]([O-])c(C)c2C1=O
active: MALME-3M melanoma -46.2% | SK-MEL-5 melanoma -47.9%
inactive: DU-145 prostate 68.7% | K-562 leukemia 71% | MDA-MB-231 breast 63.8% | RXF 393 renal 74.4% | SF-268 CNS 89.2% | SF-295 CNS 86.4% | SF-539 CNS 83.8% | UACC-257 melanoma 49.3% | M14 melanoma 24% | HCT-15 colon 49.1% | HT29 colon 16.5% | SNB-75 CNS 147% | SNB-19 CNS 81.5% | U251 CNS 64% | PC-3 prostate 61.9% | UACC-62 melanoma 27.3% | LOX IMVI melanoma 34.4% | SK-MEL-28 melanoma 96.3%

C=C1C(=O)O[C@H]2[C@H]1CC/C(COC(=O)NCc1ccc(Cn3c(=O)sn(-c4ccc(C#N)cc4)c3=O)cc1)=C\CC[C@@]1(C)O[C@@H]21
active: DU-145 prostate 8.56%
inactive: K-562 leukemia 20.4% | MALME-3M melanoma 56.9% | MDA-MB-231 breast 48.6% | RXF 393 renal 52.7% | SF-268 CNS 75.1% | SF-295 CNS 102% | SF-539 CNS 61.2% | UACC-257 melanoma 69.4% | M14 melanoma 68.8% | HCT-15 colon 87.8% | HT29 colon 48.2% | SNB-75 CNS 80.3% | SNB-19 CNS 88.5% | U251 CNS 81.2% | PC-3 prostate 71.6% | SK-MEL-5 melanoma 89.5% | UACC-62 melanoma 69.3% | LOX IMVI melanoma 65.9% | SK-MEL-28 melanoma 87.2%
